In the library only some 1.4% were active in any assay of this set; here they are far more common.
Mtb MbtI inh: MbtI salicylate synthase inhibition; P9WFX0; purified MbtI enzyme, fluorescence intensity read-out; inhibition, % (no concentration beside the values); 100,000 compounds, 0.89% hits; AID 493033; in the data active means inhibition mostly above about 56%, no sharp cut-off; inactive means mostly below about 77%
MenB inh: blocks the Mycobacterium tuberculosis MenB enzyme. MenB enzyme assay, absorbance read-out. inhibition, % (test concentration not listed). 100,000 compounds, 0.43% hits. AID 540299; in the data active means inhibition above about 21%, passing the limit was not always enough
AID504770: E. coli YBA685 growth inhibition, screen for V. cholerae RctB inhibitors | z-score (no concentration beside the values) | E. coli YBA685 rctB-dependent plasmid, OD600 growth, 3 h; stronger effect = lower value | 130,000 compounds, 0.27% hits; in the data active means z-score below about -2, passing the limit was not always enough
PV pol inh: poliovirus RNA polymerase inhibition | 150,000 compounds, 0.66% hits | poliovirus polymerase elongation, fluorescence polarization; stronger effect = lower value | % elongation, % (compound at 16.7 µg/mL); in the data active means % elongation below about 90%
Target sequence (P03300 1749-2209 limits assumed): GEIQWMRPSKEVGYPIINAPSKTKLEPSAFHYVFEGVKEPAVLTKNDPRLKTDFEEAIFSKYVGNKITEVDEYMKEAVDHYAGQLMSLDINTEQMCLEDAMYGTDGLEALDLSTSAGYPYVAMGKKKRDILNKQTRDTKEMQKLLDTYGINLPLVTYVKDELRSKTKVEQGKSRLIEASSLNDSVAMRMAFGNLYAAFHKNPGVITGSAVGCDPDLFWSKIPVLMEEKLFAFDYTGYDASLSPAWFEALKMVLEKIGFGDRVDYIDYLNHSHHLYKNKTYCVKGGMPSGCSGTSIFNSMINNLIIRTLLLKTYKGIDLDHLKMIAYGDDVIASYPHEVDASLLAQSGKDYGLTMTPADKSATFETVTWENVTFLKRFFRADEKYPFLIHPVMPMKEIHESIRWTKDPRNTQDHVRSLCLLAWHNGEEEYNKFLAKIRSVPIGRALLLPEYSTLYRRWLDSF
Large screens that a line does not name were inactive; ! = a repeat was not active.

O=c1c2ccccc2[se]n1-c1ccccc1	Mtb MbtI inh 103.2 (no result: AID504770)
O=C(NC1=NCCCCC1)c1ccccc1	none (no result: MenB inh)
CCc1ccc(OC(=O)CSc2nnc(-c3ccc4c(c3)OCO4)o2)cc1	none (no result: Mtb MbtI inh, MenB inh, AID504770)
COc1ccc2c(c1)Cc1sc(NC(=O)c3cccc(C)c3)nc1-2	PV pol inh 56 (no result: Mtb MbtI inh, MenB inh, AID504770)
CCN(CC)Cc1cc(O)c(CN(CC)CC)cc1O	Mtb MbtI inh 94 (no result: MenB inh)
CCOc1ccccc1NC(=O)c1ccc(C(=O)Nc2ccccc2OCC)cc1	none (no result: Mtb MbtI inh, MenB inh, AID504770)
O=C1CC(c2n[nH]c(=S)o2)CN1c1ccc(Cl)cc1 (configuration not stated)	Mtb MbtI inh 81.8
Cc1cnc(C(=O)OCCCCN2C(=O)c3ccccc3C2=O)cn1	none
NC(=O)C1CCN(Cc2ccccc2)CC1	none
O=C(/C=C/c1ccco1)Nc1cc(C(=O)O)cc(C(=O)O)c1	none
CN(C)C(=O)ONC(=O)Cc1ccccc1	AID504770 -3.9 (no result: Mtb MbtI inh, MenB inh, PV pol inh)
CCO/C=C1/C(=O)N(c2ccc(OC)cc2)C(=O)c2ccccc21	PV pol inh 82.0
CCOC(=O)c1sc(=N)n(CC(=O)c2ccc(F)cc2)c1C	PV pol inh 1.0
CC(=O)OCC(=O)Nc1ccccc1	PV pol inh 3.0
O=C(CSc1nnc(-c2ccc(Cl)cc2Cl)n1Cc1ccco1)c1ccc[nH]1	MenB inh 44.4
COc1ccccc1CNC(=O)c1ccccc1SC	Mtb MbtI inh 59.5
Cc1cc(Br)ccc1NC(=O)c1sc2nc3n(c(=O)c2c1C)CCCC3	none (no result: Mtb MbtI inh, MenB inh, AID504770)
Cc1ccc(C(c2nnnn2C(C)(C)C)N2CCC(C)CC2)cc1 (configuration not stated)	none
Cc1n[nH]c(=O)c2c(NC(=O)COC(=O)C3(c4ccc(Cl)cc4)CCC3)oc(C)c12	none
COCCNC(=S)c1ccc(N(C)C)cc1	Mtb MbtI inh 62
COC(=O)c1ccc(S(=O)(=O)N2CCc3ccccc32)n1C	none
CCOC(=O)c1cc(-c2ccccn2)nc2c1c(=O)n(CC(=O)OC)c(=O)n2Cc1ccccc1	PV pol inh 81
C=CCn1cc(C(=O)c2cc(Cl)ccc2O)cc(C#N)c1=O	none
Cn1c(SCC(=O)O)nc2ccccc21	MenB inh 36.5
C/C(=N\NC(=O)c1ccn[nH]1)c1cc(O)ccc1O	Mtb MbtI inh 71.2
CCOC(=O)c1c(NC(=O)c2ccccc2C)sc2c1CCCC2	PV pol inh 84.0 (no result: Mtb MbtI inh, MenB inh, AID504770)
Cc1cccc(-c2nsc(SCC(=O)N3CCCCC3)n2)c1	none
CC1=C(c2ccc(C(C)C)cc2)S(=O)(=O)N=C1N1CCC(C(=O)NCc2ccccc2)CC1	PV pol inh 34 (no result: Mtb MbtI inh, MenB inh, AID504770)
COc1ccc2c(c1)CCc1sc(NC(=O)c3cccc(Br)c3)nc1-2	none (no result: Mtb MbtI inh, MenB inh, AID504770)
CC1(C)Cc2[nH]c(=S)c(C#N)cc2CO1	none
CC(C)Cc1csc2ncnc(NCCO)c12	PV pol inh 88.0
O=C1CSc2nnc(-c3cccs3)n21	PV pol inh 57.0
O=C(CSc1nnc(-c2cccs2)o1)Oc1ccccc1	none (no result: Mtb MbtI inh, MenB inh, AID504770)
O=C(COc1ncnc2ccccc12)NCC1CCCCC1	none (no result: MenB inh)
CC(C)(C)NS(=O)(=O)Nc1ccccc1	MenB inh 36
O=C1NC(=O)C(CC2CCCN3CCCCC23)C(=O)N1 (configuration not stated)	none (no result: Mtb MbtI inh)
Cc1ccc2nc(-c3ccc4nc(N)sc4c3)oc2c1	none
O=S1(=O)CCN2N=C(C(F)(F)F)SC2=N1	none
Cc1sc(Nc2ccccc2)nc1-c1ccccc1	none
O=c1[nH]c(=S)n(-c2cccc(Cl)c2)c2c1CN(C1CCCC1)CN2	MenB inh 52
CCc1cc(=O)n2[nH]c(C(F)(F)F)c(-c3ccccc3)c2n1	none
CCOC(=O)c1c(NC(=O)c2ccc(S(=O)(=O)N3CCC(C)CC3)cc2)sc2c1CCN(C)C2	PV pol inh 90.0 (no result: Mtb MbtI inh, MenB inh, AID504770)
Cn1cnc2c1c(=S)[nH]c(=O)n2Cc1ccccc1	PV pol inh 82.0 (no result: Mtb MbtI inh)
COc1cccc(N2C(=O)CC(Sc3ccccc3N)C2=O)c1 (configuration not stated)	none (no result: Mtb MbtI inh, MenB inh, PV pol inh)
O=C(NCc1cccs1)c1ccccc1O	none (no result: Mtb MbtI inh, MenB inh, PV pol inh)
CC(=O)Nc1c(C(=O)c2ccc(F)cc2)oc2ccccc12	MenB inh 64.0
O=C1C=CC(=O)c2c(Cl)ccc(Cl)c21	AID504770 -2
CCO/C=C1/C(=O)N(c2ccc(S(=O)(=O)N3CCOCC3)cc2)C(=O)c2ccccc21	none
C=CCn1c(CSCc2ccc(F)cc2)n[nH]c1=S	Mtb MbtI inh 64
CCOC(=O)c1cc2c(ccn2-c2ccc(F)cc2)n1CC(=O)c1ccc2c(c1)OCCO2	none
Cc1ccc2cccc(I)c2n1	AID504770 -2.5
CCOC(=O)C1=C(CSc2nnc(-c3cccs3)n2-c2ccccc2)NC(=O)NC1C (configuration not stated)	AID504770 -2.45
